Measured values as given in ChEMBL document CHEMBL1857833, “Screening and optimization of specific chemical series against human African Trypanosomiasis (HAT)”.
The whole screen tested about 4,400 compounds, of which about 390 (8.9%) showed an effect of 50% or more. The entries come from a sample that favours strong results as a whole.

tested on: Trypanosoma brucei; assay: DNDI: Inhibition of Human African Trypanosomiasis, SBRI 427, in vitro at 2 ug.mL-1; assay type: functional

Compound	% inhibition [%]
Cc1ccccc1CN/C(=N\O)c1cccnc1Oc1cc(Cl)ccc1Cl	99
O/N=C(\NCc1ccccc1)c1ccc(Oc2ccc(Cl)cc2)nc1	57
COc1ccccc1Oc1ncccc1/C(=N/O)NCC1CC1	96
O/N=C(\NCc1ccncc1)c1cccnc1OCc1ccccc1F	-12
CC(C)Oc1ccccc1Oc1ncccc1/C(=N/O)NCc1ccncc1	7
CCN(CCC#N)Cc1coc(-c2ccc(Cl)cc2Cl)n1	8
COc1ccc(Oc2ncccc2/C(=N/O)N(C)C2CCCCC2)cc1	-15
Cc1ccc(/C(=N/O)N(C)Cc2ccco2)c(Oc2cccc(C(C)C)c2)n1	67
COc1ccc(Oc2ncccc2/C(=N/O)NC2CCCCC2)cc1	98
COc1ccc(Oc2nc(C)ccc2/C(N)=N/O)cc1	9
O/N=C(\NCc1ccncc1)c1ccc(Oc2ccc3oc4ccccc4c3c2)nc1	-14
CCc1ccc(Oc2ncccc2/C(=N/O)NCCN(C)C)cc1	5
CCc1ccc(Oc2ccc(/C(=N/O)NCc3ccc(OC)cc3)cn2)cc1	22
NCCc1cn(Cc2coc(-c3cccc4ccccc34)n2)cn1	73
CCCCNCc1coc(-c2ccc(C(C)(C)C)cc2)n1	99
Cc1ccc(/C(=N/O)NCC2CC2)c(Oc2ccc(F)cc2)n1	33
Cc1cc(C)cc(CN/C(=N\O)c2cccnc2Oc2ccc(Cl)cc2)c1	31

Compound	% inhibition [%]
Cc1ccc(/C(=N/O)N2CCCCC2)c(Oc2cc(Cl)ccc2Cl)n1	33
Cc1cccc(Oc2nc(C)ccc2/C(=N/O)N2CCN(c3ccc(F)cc3)CC2)c1	12
COc1ccc(CN/C(=N\O)c2ccc(C)nc2Oc2ccc(F)cc2)cc1	30
CC(C)(C)CN/C(=N\O)c1ccnc(Oc2cc(Cl)ccc2Cl)c1	56
COc1ccc(Oc2ncccc2/C(=N/O)NCc2ccco2)cc1	-14
Cc1cccc(Oc2ncccc2/C(=N/O)N(C)C2CCCCC2)c1C	-1
CCCCN(CCC#N)Cc1coc(-c2ccccc2OCC)n1	-9
c1csc(-c2nc(CNC3CCCC3)co2)c1	-11
Cc1ccc(Oc2ncccc2/C(=N/O)NCc2cc(F)ccc2F)c2c1CCC2	28
CCOc1ccc(-c2nc(CNC3C[C@H]4CC[C@@H]3C4)co2)cc1 (some centres undefined)	11
Cc1ccc(/C(=N/O)Nc2ccc(C(C)C)cc2)c(Oc2cc(Cl)ccc2Cl)n1	14
CCc1ccc(Oc2ccc(/C(=N/O)N3CCSCC3)cn2)cc1	16
Cc1cccc(-c2nc(CNC34C[C@H]5C[C@@H](C3)C[C@@H](C4)C5)co2)c1	35
CN(Cc1coc(-c2ccc(O)cc2)n1)C(c1ccccc1)c1ccccc1	-30
Cc1cc(C)cc(Oc2nc(C)ccc2/C(=N/O)Nc2ccc(C(C)C)cc2)c1	0
CC(C)(C)COc1ncccc1/C(=N/O)NCC1CCCO1 (centres undefined)	4
CC(C)c1cccc(Oc2cc(/C(=N/O)N3CCC=N3)ccn2)c1	53
